PubChem BioAssay (NCI)
Compounds without any hit were thinned out: in the full panel of roughly 79,000, 15% have a hit. A number with no mark means an inactive call. The source made the active and inactive calls. Rule as the data show it: active = growth inhibition above about 70%; inactive = the rest.

Assays:
[1] = NCI Yeast Anticancer Drug Screen. Data for the rad50 strain (AID 155);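 also: 0% = growth of vehicle-only cultures of the same strain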; conditions: S. cerevisiae rad50 strain growth inhibition, active compounds read high
Method in brief: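 Relative growth inhibition (compound vs vehicle) was measured in yeast with a defined repair-gene alteration.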

[2] = NCI Yeast Anticancer Drug Screen. Data for the mec2-1 strain (AID 157); conditions: S. cerevisiae mec2-1 strain, active compounds read high
Method in brief: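 Mutant yeast (mec2-1) grown with compound; growth inhibition relative to vehicle control reported.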

[3] = NCI Yeast Anticancer Drug Screen. Data for the sgs1 mgt1 strain (AID 161);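 also: 0% = growth of cultures given vehicle only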; conditions: S. cerevisiae sgs1 mgt1 strain, active compounds read high
Method in brief: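 Compounds are added to genetically altered yeast, and growth is compared with cultures given vehicle alone to give percent inhibition.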

[4] = NCI Yeast Anticancer Drug Screen. Data for the cln2 rad14 strain (AID 165);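 also: 0% = growth equal to vehicle treated cultures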; conditions: S. cerevisiae cln2 rad14 strain, active compounds read high
Method in brief: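 Readout is yeast growth inhibition versus vehicle-treated controls, using a strain with cln2 and rad14 alterations exposed to compound.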

[5] = NCI Yeast Anticancer Drug Screen. Data for the bub3 strain (AID 167); conditions: S. cerevisiae bub3 mutant strain, active compounds read high
Method in brief: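 Screening used yeast with an engineered genetic alteration affecting cell cycle control. Compound-exposed cultures were compared with vehicle cultures, and reduced growth was taken as inhibition.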

[6] = NCI Yeast Anticancer Drug Screen. Data for the mlh1 rad18 strain (AID 175); conditions: S. cerevisiae mlh1 rad18 strain growth inhibition, active compounds read high
Method in brief: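 Genetically defined yeast (DNA repair-deficient) exposed to compounds; growth inhibition determined relative to vehicle.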

[7] = at 5.0 µM (retest, dose inferred, filed as 0.5)
[8] = at 50.0 µM (retest, dose inferred, filed as 5.0)

| Compound | growth inhibition [1, 7] | growth inhibition [1, 8] | growth inhibition ([1]; at 50.0 µM) | growth inhibition [2, 7] | growth inhibition [2, 8] | growth inhibition ([2]; at 50.0 µM) | growth inhibition [3, 7] | growth inhibition [3, 8] | growth inhibition ([3]; at 50.0 µM) | growth inhibition [4, 7] | growth inhibition [4, 8] | growth inhibition ([4]; at 50.0 µM) | growth inhibition [5, 7] | growth inhibition [5, 8] | growth inhibition ([5]; at 50.0 µM) | growth inhibition [6, 7] | growth inhibition [6, 8] | growth inhibition ([6]; at 50.0 µM) |
| --- | --- | --- | --- | --- | --- | --- | --- | --- | --- | --- | --- | --- | --- | --- | --- | --- | --- | --- |
| O=C(O)c1cccc2c1Oc1c(cccc1C(=O)O)S2 | 3% | 1% | 98.3% (active) | 0% | 9% | 98.2% (active) | 0% | 3% | 98.3% (active) | 2% | 6% | 98.2% (active) | 1% | 1% | 98.8% (active) | 2% | -2% | 98.5% (active) |
| O=C(C[n+]1ccc2ccccc2c1)c1ccc2ccc3ccccc3c2c1 | 5% | 92% (active) | 97.7% (active) | 0% | 73% (active) | 85.8% (active) | -3% | 89% (active) | 96% (active) | 1% | 72% (active) | 98.2% (active) | -11% | 92% (active) | 93% (active) | -4% | 99% (active) | 98.7% (active) |
| COC(=O)c1ccccc1CC(Cc1ccc2c(c1)CCC2)C(=O)OC (stereo not given) | 20% | 27% | 35% | 12% | 14% | 16.9% | 10% | 20% | 29.6% | 9% | -2% | 13.7% | 16% | 27% | 12.3% | 16% | 15% | 4.25% |
| Cc1cc(O)c(/C=N/C(=S)Nc2ccc(S(N)(=O)=O)cc2)c(=O)o1 | 17% | 42% | -24.4% | 13% | 32% | 4.9% | 19% | 57% | -10.2% | 8% | 39% | -6.55% | 31% | 56% | 1.45% | 9% | 44% | -33.1% |
| O=S(=O)(Nc1ccc(NS(=O)(=O)c2ccccc2)c(N2N=N2)c1)c1ccccc1 | 1% | 69% | 86.3% (active) | 2% | 80% (active) | 66.2% | 4% | 76% (active) | 88.9% (active) | 0% | 55% | 79.1% (active) | -2% | 62% | 75.4% (active) | -2% | 79% (active) | 76.6% (active) |
| CN(C)CCOc1cc2c(c3ccccc13)-c1ccccc1C2=O | 93% (active) | 99% (active) | 99.7% (active) | 14% | 99% (active) | 99.3% (active) | 20% | 100% (active) | 99.4% (active) | 12% | 96% (active) | 99% (active) | 6% | 99% (active) | 99.6% (active) | 21% | 100% (active) | 99.1% (active) |
| COc1ccc(COCCOCc2nc(C#N)c(N)o2)cc1 | 16% | 8% | 43.3% | 13% | 9% | 12.1% | 16% | 5% | -25.1% | 16% | 11% | -16.8% | 22% | 12% | -31.7% | 10% | 4% | -1.6% |
| Brc1c2nc3ccccc3nc2n2ccc3ccccc3c12 | -37% | 59% | 47.8% | -11% | 86% (active) | 43% | -18% | 78% (active) | 54.5% | -14% | 83% (active) | 44.1% | -37% | 83% (active) | 21% | -38% | 69% | 59.5% |
| O=S(=O)(c1ccccc1)n1cc(C[P+](c2ccccc2)(c2ccccc2)c2ccccc2)c2ccccc21 | 21% | 99% (active) | 99.3% (active) | -1% | 99% (active) | 99.5% (active) | 20% | 98% (active) | 99.5% (active) | 8% | 99% (active) | 98.1% (active) | 10% | 99% (active) | 99.4% (active) | 27% | 99% (active) | 99.3% (active) |
| CCCOC(=O)CCCC(=O)N(CC)CC | 1% | -10% | 10.7% | 0% | 1% | -7.7% | 0% | -9% | -25.1% | -5% | 0% | 71.5% (active) | -4% | -3% | -0.6% | -5% | -11% | 19.5% |
| Cc1c2c(c(C)c3c1sc1ccccc13)CCN=C2 | 9% | 98% (active) | 55.5% | -14% | 98% (active) | 49.9% | -1% | 98% (active) | 57.6% | -21% | 98% (active) | 94.9% (active) | -5% | 98% (active) | 92.8% (active) | -8% | 99% (active) | 57.2% |
| CCCCC(C)(C)OC(=O)Nc1ccc(Br)cc1 | 0% | 95% (active) | 96.3% (active) | -14% | 94% (active) | 86.2% (active) | -8% | 95% (active) | 97.8% (active) | 43% | 96% (active) | 84.2% (active) | -8% | 93% (active) | 35.5% | -2% | 96% (active) | 97.4% (active) |
| CN(C)CC1CC/C(=C\c2ccc(Cl)c(Cl)c2)C1=O (stereo not given) | 21% | 98% (active) | 93.1% (active) | 44% | 99% (active) | 93.6% (active) | 25% | 98% (active) | 92.4% (active) | 37% | 99% (active) | 91.3% (active) | 74% (active) | 99% (active) | 91.5% (active) | 84% (active) | 99% (active) | 90.2% (active) |
| CN(C)Cc1ccc2c(c1)c1c(n2Cc2ccccc2)CCCC1 | -2% | 94% (active) | 84.3% (active) | -7% | 84% (active) | 70.2% (active) | -4% | 20% | 90.4% (active) | -5% | 96% (active) | 86.7% (active) | -8% | 96% (active) | 97.9% (active) | 3% | 97% (active) | 97.7% (active) |
| O=C1c2ccccc2C(=O)c2c1cc(O)c(O)c2O | 17% | 95% (active) | 83.2% (active) | 20% | 92% (active) | 77.5% (active) | 23% | 95% (active) | 81.5% (active) | 2% | 88% (active) | 59.2% | 13% | 91% (active) | 70.7% (active) | 35% | 95% (active) | 82% (active) |
| O=C(O)/C(=C/c1ccc(Cl)cc1)c1ccccc1 | -5% | 23% | 4.7% | -7% | 23% | 44.5% | -3% | 27% | 10.6% | -10% | 39% | 90.7% (active) | -8% | 17% | 9.95% | -5% | 45% | 39.6% |
| CCOC(=O)C1=C(c2ccccc2)N(C)c2ccccc2S1 | 4% | 55% | 75.9% (active) | 4% | 92% (active) | 80.7% (active) | 5% | 64% | 76.2% (active) | -1% | -7% | -0.8% | 2% | 78% (active) | 87% (active) | 1% | 62% | 67.2% |
| CC(=O)Nc1ccc(C(=O)C(C)Br)cc1 (stereo not given) | 38% | 99% (active) | 62.8% | 28% | 99% (active) | 81.8% (active) | 43% | 99% (active) | 80.5% (active) | 24% | 98% (active) | 23.6% | 30% | 99% (active) | 66.1% | 40% | 99% (active) | -30.8% |
| COc1ccc(C(=O)Nc2ccccc2[N+](=O)[O-])cc1 | -6% | 7% | -1.15% | -16% | -23% | 8.3% | -13% | -11% | 10.4% | -14% | 5% | 48.5% | -15% | 13% | 19.2% | -13% | 0% | 16.2% |
| NC(=O)c1ncn(C2OC(CO)C(O)C2O)c1O (stereo not given) | 20% | 6% | -7.65% | -9% | -10% | -11.4% | -3% | 7% | 11.3% | 13% | 10% | 4% | 1% | 32% | -7.85% | 2% | -4% | -47.8% |
